Assay [1] is described as follows: Nuclear factor erythroid 2-related factor 2/antioxidant responsive element (Nrf2/ARE) small molecule agonists: qHTS cell viability counter screen in human keratinocytes (AID 1919968; active = well fitted curve in the direction sought with a large enough effect in the repeat runs; an effect the other way counts as inactive or inconclusive; also: nearly all actives have a fitted effect of over 55% in size; also: potency is read from the fitted curve at half-maximal effect). A digest of the protocol:
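Cells of the KeratinoSens line were plated at 1,500 per well and left for 5 h before compound transfer from DMSO stocks. After a 23 h incubation (37 C, 5% CO2), CellTiter-Fluor was added. Signal was taken as fluorescence intensity 1 h later.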

A short description of assay [2]: Nuclear factor erythroid 2-related factor 2/antioxidant responsive element (Nrf2/ARE) small molecule agonists: luciferase reporter gene qHTS assay in human keratinocytes (AID 1919969). Also: nearly all actives have a fitted effect of over 35% in size. Also: potency is read from the fitted curve at half-maximal effect.
In assay [3] the target is Gonadotropin-releasing hormone receptor (Homo sapiens) (UniProt P30968). Kind of assay: Human gonadotropin-releasing hormone receptor (GnRHR) small molecule agonists, calcium flux assay in GnRHR-HEK293 cells (AID 1920063). Also: nearly all actives have a fitted effect of over 35% in size. The method in brief: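 Compounds dissolved in DMSO are pin-transferred onto dye-loaded GnRHR-HEK293 cells, which were seeded 18 h before at 37 C/5% CO2. Calcium signal is read as fluorescence intensity at 1 s intervals for 3 min.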
Chain of Gonadotropin-releasing hormone receptor (Homo sapiens) (P30968 whole entry, looked up): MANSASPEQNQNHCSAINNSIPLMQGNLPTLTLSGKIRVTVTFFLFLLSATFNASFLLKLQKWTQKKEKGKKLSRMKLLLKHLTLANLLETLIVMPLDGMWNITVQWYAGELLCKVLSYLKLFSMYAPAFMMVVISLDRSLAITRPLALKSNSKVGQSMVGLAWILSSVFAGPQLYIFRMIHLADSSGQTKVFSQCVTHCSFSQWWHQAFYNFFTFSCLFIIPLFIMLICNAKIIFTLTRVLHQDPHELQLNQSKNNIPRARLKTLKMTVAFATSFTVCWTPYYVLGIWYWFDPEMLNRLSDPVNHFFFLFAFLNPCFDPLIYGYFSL

In assay [4] the target is KiSS-1 receptor (Homo sapiens) (UniProt Q969F8). The experiment in a line: Human kisspeptin (KISS1R) small molecule agonists, calcium flux assay in KISS1R-HEK293 cells (AID 1920064; active = well fitted curve in the direction sought with a large enough effect in the repeat runs; an effect the other way counts as inactive or inconclusive). The method in brief:
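Cell line: HEK293, stable human KISS1R. Dye loading 1 h at 37 C after 18 h culture. Read: kinetic fluorescence, 480/540 nm, 3 min at 1 s intervals.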

The nature of assay [5]: G protein-coupled receptor (GPCR) small molecule agonists, calcium flux assay: HEK293 wild type cell line counter screen (AID 1920065). The method in brief: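 Tox21 10K compounds, 15 concentrations each in triplicate, pin-transferred in DMSO onto dye-loaded cells; kinetic read at 480/540 nm for 3 min, 1 s intervals.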
A short description of assay [6]: p53 small molecule agonists, cell-based qHTS assay with human liver microsomes (AID 1963577). A digest of the protocol:
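p53RE-bla reporter cells were pre-incubated 5 h at 37 C, then treated with compounds plus human liver microsomes (0.5 mg/mL final) and NADPH (0.5 mg/mL final) for 16 h at 37 C. Beta-lactamase activity was read by LiveBLAzer fluorescence after 2 h at room temperature.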

A short description of assay [7]: p53 small molecule agonists, cell-based qHTS assay with rat liver microsomes (AID 1963578). A digest of the protocol: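 p53RE-bla cells were exposed to compounds together with rat liver microsomes (0.5 mg/mL final) and NADPH (0.5 mg/mL final) for 16 h at 37 C, then read by LiveBLAzer beta-lactamase fluorescence after 2 h at room temperature.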
Assay [8] is described as follows: p53 small molecule agonists, cell-based qHTS assay with human liver microsomes: qHTS cell viability counter screen (AID 1963579). Also: nearly all actives have a fitted effect of over 45% in size. A digest of the protocol:
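p53RE-bla cells (4,000/well) were pre-incubated 5 h at 37 C, then given compounds in DMSO plus human liver microsomes (0.5 mg/mL final) and NADPH (0.5 mg/mL final) for 16 h at 37 C. Viability was read by CellTiter-Glo luminescence.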

A short description of assay [9]: p53 small molecule agonists, cell-based qHTS assay: qHTS cell viability counter screen (AID 1963581). Also: nearly all actives have a fitted effect of over 45% in size. The method in brief:
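ATP content measured by luminescence in HCT-116 p53RE-bla cells treated 16 h at 37 C, same wells as the reporter screen.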

Assay [10] can be described thus: p53 small molecule agonists, cell-based qHTS assay (AID 1963582; active = well fitted activation curve with a large enough effect in the signal ratio in the repeat runs, not every such curve was filed as active; the % refers to the signal ratio). The method in brief: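 16 h compound exposure (37 C) of p53 response element–bla cells, preceded by 5 h recovery at 37 C/5% CO2; read-out via LiveBLAzer B/G FRET substrate, 2 h RT, fluorescence intensity.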
For assay [11], the target named is 5-hydroxytryptamine receptor 2A (Homo sapiens) (UniProt P28223). Kind of assay: 5-hydroxytryptamine receptor 2A (HTR2A) small molecule antagonists, cell-based qHTS assay (AID 1963586). Also: nearly all actives have a fitted effect of over 45% in size. Also: potency is read from the fitted curve at half-maximal effect. The method in brief: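 CHO cells stably expressing human HTR2A were plated for 18 h at 37 C, then loaded with calcium dye for 1 h. Compounds were preincubated 5 min at room temperature before DOI (4 nM solution) was added. Kinetic fluorescence was read for 3 min.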
Chain of 5-hydroxytryptamine receptor 2A (Homo sapiens) (P28223 whole entry, looked up): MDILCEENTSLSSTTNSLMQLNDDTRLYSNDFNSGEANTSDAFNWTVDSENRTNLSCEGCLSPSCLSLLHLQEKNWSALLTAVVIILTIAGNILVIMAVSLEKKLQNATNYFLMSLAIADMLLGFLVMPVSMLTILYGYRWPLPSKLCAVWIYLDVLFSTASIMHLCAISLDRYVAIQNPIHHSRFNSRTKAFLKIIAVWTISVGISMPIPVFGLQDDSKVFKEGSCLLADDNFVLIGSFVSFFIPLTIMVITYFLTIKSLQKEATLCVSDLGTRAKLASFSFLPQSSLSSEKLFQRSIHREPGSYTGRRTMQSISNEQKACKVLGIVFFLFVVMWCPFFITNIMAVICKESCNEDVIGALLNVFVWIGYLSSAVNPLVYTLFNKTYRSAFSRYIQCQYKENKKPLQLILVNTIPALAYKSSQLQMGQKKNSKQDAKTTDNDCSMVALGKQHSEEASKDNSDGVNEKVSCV

Assay [12] has the same target. Kind of assay: 5-hydroxytryptamine receptor 2A (HTR2A) small molecule agonists, cell-based qHTS assay (AID 1963587). Also: nearly all actives have a fitted effect of over 30% in size. The method in brief: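 CHO cells stably expressing human HTR2A, plated 18 h, loaded with calcium dye 1 h at 37 C. Agonist mode: compounds added and intracellular calcium fluorescence recorded kinetically for 2 min at 1 sec intervals.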
In assay [13] the target is Muscarinic acetylcholine receptor M1 (Homo sapiens) (UniProt P11229). Kind of assay: Cholinergic receptor muscarinic 1 (CHRM1) small molecule antagonists, cell-based qHTS assay (AID 1963588). Also: nearly all actives have a fitted effect of over 40% in size. Also: potency is read from the fitted curve at half-maximal effect. The method in brief:
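Compounds were tested at 15 concentrations in three independent runs. Dye-loaded CHRM1-CHO cells were exposed 5 min at room temperature before stimulation by acetylcholine added at 50nM. Intracellular calcium was read kinetically on FDSS for 3 min.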

Assay [14] has the same target. Kind of assay: Cholinergic receptor muscarinic 1 (CHRM1) small molecule agonists, cell-based qHTS assay (AID 1963589). Also: nearly all actives have a fitted effect of over 35% in size. A digest of the protocol: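 Homogeneous fluorescence calcium flux, agonist mode. Human M1-expressing CHO cells; compound dosed at 15 concentrations, three independent runs; signal sampled every 1 sec.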
The nature of assay [15]: cAMP Responsive Elements (CRE) small molecule agonists, cell-based qHTS assay (AID 1963590). A digest of the protocol: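 HEK 293T cells stably bearing CRE-bla were plated at 2,000 cells per well and rested 18 h. Compounds, positive controls or DMSO were added for 3 h at 37 C. LiveBLAzer B/G substrate was then loaded for 2 h at room temperature.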
In assay [16] the target is Beta-2 adrenergic receptor (Homo sapiens) (UniProt P07550). Kind of assay: Adrenergic beta2 receptor (ADRB2) small molecule antagonists, cell-based qHTS assay (AID 1963592). Also: nearly all actives have a fitted effect of over 50% in size. Also: potency is read from the fitted curve at half-maximal effect. A digest of the protocol:
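Assay format: CHO-ADRB2 cells, 18-20hr seeding at 37C/5% CO2, then compound plus 1nM isoproterenol agonist mix for 0.5hr RT. Homogeneous time-resolved fluorescence cAMP detection after 1hr, expressed as 665/615 nm ratio.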

The target in assay [17] is D(2) dopamine receptor (Homo sapiens) (UniProt P14416). Kind of assay: Dopamine D2 receptor (DRD2) small molecule agonists, cell-based qHTS assay (AID 1963594). Also: nearly all actives have a fitted effect of over 35% in size. A digest of the protocol:
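HEK293 cells stably expressing human DRD2, pre-treated with PDE inhibitor Ro20-1724 (0.1 mM final) and compound 10 min at room temperature, then stimulated with NKH477 (200nM […]) for 30 min. cAMP read by HTRF (665/620 nm).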

Assay [18] has the same target. The experiment in a line: Dopamine D2 receptor (DRD2) small molecule antagonists, cell-based qHTS assay (AID 1963595; active = well fitted inhibition curve with a large enough effect in the signal ratio in the repeat runs, with a control signal flat; the % refers to the signal ratio). A digest of the protocol:
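HEK293 cells stably expressing DRD2, preincubated with 0.1 mM Ro20-1724 and compounds 10 min, were stimulated with 200 nM NKH477 plus 12 nM quinpirole for 30 min at room temperature; cAMP measured by HTRF (665/620 nm).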

Assay [19] is described as follows: cAMP Responsive Elements (CRE) small molecule antagonists, cell-based qHTS assay (AID 1963591; active = well fitted inhibition curve with a large enough effect in the signal ratio in the repeat runs, not every such curve was filed as active; the % refers to the signal ratio). The method in brief: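 First, CRE-bla HEK293T cells settled 18 h at 37 C. Next, compound and 0.25 uM final NKH477 were applied for 3 h. Last, LiveBLAzer B/G substrate was loaded for 2 h at room temperature.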

“And” between values parts separate entries of the source, which are not always exact repeats. Identical values can stand only once. Inconclusive results are not listed. More than one record can exist for a structure, and the calls need not agree. The source made the active and inactive calls. Unless noted, calls follow the shape of the full dose curve.

The source of these data is PubChem BioAssay (Tox21).

Chain of Beta-2 adrenergic receptor (Homo sapiens) (P07550 whole entry, looked up): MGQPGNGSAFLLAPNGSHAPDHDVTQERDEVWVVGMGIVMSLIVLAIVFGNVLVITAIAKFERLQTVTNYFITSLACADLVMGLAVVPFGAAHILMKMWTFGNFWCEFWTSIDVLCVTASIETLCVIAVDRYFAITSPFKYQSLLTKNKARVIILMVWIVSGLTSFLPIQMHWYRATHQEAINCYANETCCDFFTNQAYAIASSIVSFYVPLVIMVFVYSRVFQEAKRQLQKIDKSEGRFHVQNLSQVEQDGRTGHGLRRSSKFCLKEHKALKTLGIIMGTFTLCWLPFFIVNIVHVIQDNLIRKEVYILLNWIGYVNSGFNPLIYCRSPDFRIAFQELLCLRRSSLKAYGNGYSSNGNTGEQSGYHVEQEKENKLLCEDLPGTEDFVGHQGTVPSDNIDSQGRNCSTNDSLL
Chain of D(2) dopamine receptor (Homo sapiens) (P14416 whole entry, looked up): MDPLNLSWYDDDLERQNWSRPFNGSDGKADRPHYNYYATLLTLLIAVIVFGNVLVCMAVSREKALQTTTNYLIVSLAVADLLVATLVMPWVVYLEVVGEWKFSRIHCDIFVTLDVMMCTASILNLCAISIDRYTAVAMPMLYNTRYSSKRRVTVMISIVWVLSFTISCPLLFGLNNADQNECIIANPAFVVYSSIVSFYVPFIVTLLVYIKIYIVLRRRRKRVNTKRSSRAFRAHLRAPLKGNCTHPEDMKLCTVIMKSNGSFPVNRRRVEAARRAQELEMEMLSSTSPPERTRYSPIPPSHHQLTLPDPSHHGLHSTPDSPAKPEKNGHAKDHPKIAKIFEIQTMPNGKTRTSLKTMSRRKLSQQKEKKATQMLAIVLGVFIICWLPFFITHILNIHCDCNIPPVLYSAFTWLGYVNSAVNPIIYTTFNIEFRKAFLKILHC
Chain of KiSS-1 receptor (Homo sapiens) (Q969F8 whole entry, looked up): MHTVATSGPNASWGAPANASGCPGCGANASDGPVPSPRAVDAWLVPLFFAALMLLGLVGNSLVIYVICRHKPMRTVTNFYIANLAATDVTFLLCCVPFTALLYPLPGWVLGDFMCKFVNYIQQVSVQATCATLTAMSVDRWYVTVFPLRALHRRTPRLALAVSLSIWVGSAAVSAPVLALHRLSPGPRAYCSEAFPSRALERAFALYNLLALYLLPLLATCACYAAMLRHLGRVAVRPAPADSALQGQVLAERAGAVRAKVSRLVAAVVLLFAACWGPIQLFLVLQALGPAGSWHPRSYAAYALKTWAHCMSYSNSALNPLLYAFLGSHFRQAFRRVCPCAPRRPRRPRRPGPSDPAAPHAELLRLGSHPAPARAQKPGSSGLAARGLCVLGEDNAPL
Chain of Muscarinic acetylcholine receptor M1 (Homo sapiens) (P11229 whole entry, looked up): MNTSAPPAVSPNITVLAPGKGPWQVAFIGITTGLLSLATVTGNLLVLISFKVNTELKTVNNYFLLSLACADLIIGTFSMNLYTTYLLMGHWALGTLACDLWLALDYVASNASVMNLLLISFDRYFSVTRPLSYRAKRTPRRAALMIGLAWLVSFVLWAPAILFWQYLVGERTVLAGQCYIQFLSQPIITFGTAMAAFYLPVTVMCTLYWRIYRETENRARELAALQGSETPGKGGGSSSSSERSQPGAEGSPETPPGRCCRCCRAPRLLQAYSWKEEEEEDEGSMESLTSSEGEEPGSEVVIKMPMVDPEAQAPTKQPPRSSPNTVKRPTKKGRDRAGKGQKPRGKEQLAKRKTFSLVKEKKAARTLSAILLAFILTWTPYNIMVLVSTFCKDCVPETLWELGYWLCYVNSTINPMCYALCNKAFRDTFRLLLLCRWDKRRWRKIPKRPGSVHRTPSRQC

As to `c1ccc2cc3ccccc3cc2c1`, the Potency entry in [1], in [2], in assay [3], in assay [4], in assay [5] and in assay [6] was “inactive” in each case. For the same compound, the Potency entry in assay [7], in assay [8], in assay [9], in [10], in [11] and in assay [12] was “inactive” in each case. The Potency entry in [13], in [14], in assay [15], in assay [16], in assay [17] and in [18] was “inactive” each time.

For `CCCCCCCCCCCO`, the Potency result in assay [1], in assay [2], in [3], in assay [4], in [5] and in assay [6] was “inactive” in each case. The Potency entry in assay [7], in assay [8], in assay [9], in [10], in assay [11] and in assay [12] was “inactive” throughout. Also, the Potency result in assay [13], in assay [14], in [15], in assay [19], in [16] and in [17] was “inactive” each time. Also, in assay [18], the Potency entry was “inactive”.

Regarding `Nc1c2c(nc3ccccc13)CCCC2`, the Potency in assay [1] was 54.5 µM (active) and inactive; in [2], 48.6 µM (active) and inactive. In addition, the Potency entry in assay [3], in [4], in assay [5], in [6], in assay [7] and in [8] was “inactive” each time. Moreover, the Potency entry in assay [9], in assay [10], in assay [19], in assay [16], in [17] and in assay [18] was “inactive” in each case.

Regarding `c1ccc2ccccc2c1`, the Potency entry in assay [1], in assay [2], in assay [3], in assay [4], in assay [5] and in [6] was “inactive” each time. In addition, the Potency entry in assay [7], in assay [8], in [9], in [10], in [11] and in assay [12] was “inactive” throughout. Moreover, the Potency result in assay [13], in assay [14], in assay [15], in assay [19], in [16] and in assay [17] was “inactive” throughout. Further, the Potency entry in [18] was “inactive”.

Regarding `OCCOCCN1CCN(C(c2ccccc2)c2ccc(Cl)cc2)CC1` (stereo unspecified), the Potency entry in assay [1], in [2], in assay [3], in assay [4], in assay [5] and in assay [6] was “inactive” in each case. Moreover, the Potency result in [7], in assay [8], in assay [9], in assay [10], in assay [12] and in assay [15] was “inactive” throughout. Besides, the Potency entry in assay [19], in assay [17] and in assay [18] was “inactive” each time. In addition, the Potency was 1.47 µM (active) and 1.63 µM (active) in assay [11]; 7.38 µM (active) in assay [13]; “inactive and 26.6 µM (active)” in assay [16].

Consider `Cc1c(OCC(F)(F)F)ccnc1CS(=O)c1nc2ccccc2[nH]1` (stereo unspecified), for which the Potency result in assay [1], in assay [3], in assay [4], in assay [5], in assay [6] and in [7] was “inactive” in each case. Moreover, the Potency entry in [8], in assay [9], in assay [10], in assay [15], in assay [19] and in [16] was “inactive” in each case. Besides, the Potency result in [17] and in assay [18] was “inactive” each time. Besides, in assay [2], the Potency was 24.3 µM (active) and 33.5 µM (active).

In the case of `O=C(Cl)c1c(Cl)c(Cl)c(C(=O)Cl)c(Cl)c1Cl`, the Potency result in assay [1], in [2], in assay [3], in [4], in assay [5] and in assay [6] was “inactive” each time. The Potency result in [7], in [8], in [9], in assay [10], in assay [11] and in [12] was “inactive” in each case. The Potency result in assay [13], in assay [14], in assay [15], in assay [16], in assay [17] and in assay [18] was “inactive” throughout.
